# IL1B secr inh – blocks inflammasome-driven IL-1 beta release | THP-1 LPS/ATP IL-1B secretion, AlphaLISA, 16 h; hits give low values | activity change, % at 57.5 µM | 4.7% of 360,000 active | AID 743279; in the data active = activity change below about -50%; inconclusive = mostly about -30% to -49%; also: % is scaled to controls: 0 for no effect and ±100 for the full control effect
#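 Secreted IL-1B measured by AlphaLISA bead assay after 16 h compound exposure of THP-1 cells; compounds (final up to 57.5 uM) added 1 h before LPS (250 ng/mL) and ATP (1.25 mM) stimulation; lower signal means less secretion.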
# MCF10A rerep – inducers of DNA re-replication in MCF 10A breast cells; Potency, µM (series often up to 46.1 µM), for the others: at the highest dose activity, positive = re-replication, usual class: activators; MCF 10A DNA re-replication, Hoechst nuclear intensity, 48 h; 2.9% of 350,000 active; also: potency is read from the fitted curve at half-maximal effect; % of control where 0% means no effect; nearly all actives have a fitted effect of over 50% in size
# DT40 TDP1 no CPT – qHTS for Inhibitors of human tyrosyl-DNA phosphodiesterase 1 (TDP1): qHTS in cells in absence of CPT; DT40 Tdp1-/- hTDP1 cells, no CPT, ATP luminescence, 48 h; Potency, µM (doses to about 46.2 µM), inactives show top-dose activity change, negative = growth inhibition, hits mostly inhibitors; 15% of 420,000 active; also: potency is read from the fitted curve at half-maximal effect; % is scaled to controls: 0 for no effect and ±100 for the full control effect; nearly all actives have a fitted effect of over 55% in size
#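 No-CPT arm: Tdp1-/-;hTDP1 DT40 cells (400/well) plus compounds, incubated ≥48 hr at 37 °C. Readout CellTiter-Glo luminescence.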
# TDP1 cell CPT – growth inhibition of DT40 Tdp1-/-;hTDP1 cells with camptothecin (screen for TDP1 inhibitors). chicken DT40 Tdp1-/-;hTDP1 cells + 20 nM CPT, ATP luminescence, 48 h. Potency, µM (top dose mostly 46.2 µM), for the others: at the top dose activity change, negative = growth inhibition, usual class: inhibitors. 12% of 420,000 active. AID 686979; also: potency is read from the fitted curve at half-maximal effect; % is scaled to controls: 0 for no effect and ±100 for the full control effect; nearly all actives have a fitted effect of over 55% in size
#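 Chicken DT40 Tdp1-/- cells stably complemented with human TDP1 were seeded at 400 cells/well in medium containing 20 nM camptothecin, exposed to pin-transferred compounds, and grown at 37 °C for at least 48 hr. Viability was read as ATP luminescence.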
# SW480 rerep – induces DNA re-replication in SW480 colon adenocarcinoma cells; SW480 DNA re-replication, Hoechst DNA content imaging, 48 h; Potency, µM (titrated, usually from 46.1 µM), inactives show at the top dose re-replication activation, actives largely listed as activators; 1.8% of 340,000 active; AID 624297; also: potency is read from the fitted curve at half-maximal effect; % of control where 0% means no effect; nearly all actives have a fitted effect of over 55% in size
#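 First, 250 cells per well were seeded. Next, compound or vehicle (23 nL) was pinned in, plates sat 48 hr at 37 C. Finally Hoechst was added for 40 min before fluorescence scanning.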
# BCR signal inh – blocks chronic active B-cell receptor signaling; ABC-DLBCL IkBa-CBG/CBR reporter, luminescence ratio, 4 h; Potency, µM (doses to about 46.1 µM), for inactives: at the highest dose activity change, negative = inhibition, hits mostly inhibitors; 0.05% of 340,000 active; AID 493014; active = well fitted inhibition curve with a large enough effect in the signal ratio, with a control signal flat, not every such curve was filed as active; inconclusive = small, poorly fitted or top-dose-only effect, or effect the other way, or a change in a side signal; the % refers to the signal ratio;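 also: potency is read from the fitted curve at half-maximal effect; plate controls were basal doxycycline-induced cells for no effect and cells given 10 µM MG132 for full effect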
#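 TMD8 ABC-DLBCL cells carrying doxycycline-inducible green luciferase fused to IkappaBalpha plus unfused red luciferase were exposed to compounds (up to 46 uM) for 4 hrs at 37C. Activity came from the overlap-corrected green/red luminescence ratio.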
# * = called active by the depositor; ? = inconclusive; nt = not tested or not shown; [ ] = another dose, or the depositor's remark. This is a sample that favours compounds with a hit; in the whole collection about 19% have one here. Unless noted, calls follow the shape of the dose curve; as a rule, active = well fitted curve in the direction sought with a large enough effect; inconclusive = small, poorly fitted or top-dose-only effect, or another doubt; inactive = no such curve, though single readings can be large; an effect the other way counts as inactive or inconclusive.
SMILES,IL1B secr inh,MCF10A rerep,DT40 TDP1 no CPT,TDP1 cell CPT,SW480 rerep,BCR signal inh
CC1=C(C(=O)N(C(C)C)C(C)C)CC(CC(=O)NCc2cccs2)C(=O)N1Cc1ccccc1 (stereo not given),-21,nt,?,?,nt,nt
COc1cc(Cn2c(N)c(C#N)c3nc4ccccc4nc32)cc(OC)c1,-9,4.6µM*,?,?,8.2µM*,?
O=C(CCNS(=O)(=O)c1ccc2nsnc2c1)N1CCN(c2ccncc2)CC1,-5,?,16µM*,?,?,4%
COc1ccc(C2CC(=O)c3c([nH]c(C(=O)OC4CCCCCC4)c3C)C2)cc1OC (stereo not given),nt,nt,4.6µM*,3.7µM*,nt,nt
COc1ccccc1CNC(=O)COc1cc(=O)n(C)c2ccccc12,nt,nt,?,-28%,nt,nt
COc1ccc2cc(/C(C)=N/NC(=O)c3cc(C)oc3C)ccc2c1,-26,nt,?,?,nt,nt
O=C(CS(=O)(=O)c1ccccc1)Nc1ccc(Cl)cn1,8,-1%,-2%,7%,4%,-8%
CCOC(=O)C1(C)CCN1C(=O)c1ccc(SC(F)(F)F)cc1 (stereo not given),14,nt,?,18µM*,nt,nt
CCCCN1C(=O)C(=O)N(CC(=O)Nc2cc(OCC)c(N3CCOCC3)cc2OCC)C1=O,24,-5%,12%,1%,-7%,0%
CCN(CC)CCn1c(=N)n(CC(O)c2ccco2)c2ccccc21 (stereo not given),-3,-2%,?,-13%,-156%,-5%
CCc1ccc(NC(=S)NC(=O)c2c(-c3ccccc3Cl)noc2C)cc1,-51*,0%,?,12%,-9%,0%
Cn1nnnc1SCCCNCc1ccc(-c2ccc(Br)cc2)o1,nt,nt,?,21µM*,nt,nt
Clc1ccc(OCc2noc(-c3ccsc3)n2)c(Cl)c1,-6,11%,-25%,3%,-5%,2%
CCNC(=O)C(=O)c1c(-c2ccccc2)[nH]c2ccccc12,7,0%,-9%,-6%,-2%,0%
Cc1ccsc1CN(C(=O)c1oc2ccccc2c1C)C1CCS(=O)(=O)C1 (stereo not given),nt,nt,5.2µM*,8.2µM*,nt,nt
O=C(c1cnc2n(c1=O)CCS2)N1CCN(c2ccccc2Cl)CC1,nt,nt,nt,nt,nt,5%
O=C1C2C3c4ccccc4C(c4ccccc43)C2c2nc3ccccc3n21 (stereo not given),18,?,4.1µM*,4.1µM*,8%[9.22 µM],?
Cn1nc(OCC(=O)O)cc1C(F)(F)F,6,-2%,8%,4%,-9%,-4%
N#CC1=C(N)C2=CCCC[C@H]2[C@H](c2cccc(F)c2)C1(C#N)C#N,-94*,21µM*,?,?,19%,-10%
Cc1ccc(C)c(NC(=O)c2cc(S(=O)(=O)N3CCOCC3)cn2C)c1,0,18%,-24%,15µM*,12%,1%
CCOc1cc(-c2ccc(OC(=O)c3ccc(Cl)cc3)c(OC)c2)cc(=O)c2c(C)oc(C)c12,nt,nt,5.2µM*,4.6µM*,nt,nt
